Source: PubChem BioAssay AID1159580 (chemical genetic matrix, 2015)
The whole screen tested about 5,500 compounds, of which about 2,000 (36%) were called active. About 18% were inconclusive and are not listed. Cut-off read from the data, not from the text of the source: active = normalized growth mostly below about 0.91 (no sharp cut-off); inconclusive = no clear call, values can overlap the other calls; inactive = mostly above about 0.92. The list shows a part of the results.

Assay: chemical genetic growth profiling, strain panel (AID 1159580);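 note: tested at 20 µM; growth read once vehicle control cultures reached saturation at 30 °C; 1 = growth at the plate median or of vehicle wells; lower values mean less growth of the strain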
Details: growth OD
[1] = S. cerevisiae deletion strains, locus YAL013W, strain DEP1, hits give low values
[2] = S. cerevisiae deletion strains, locus YBR229C, strain ROT2, hits give low values
[3] = S. cerevisiae deletion strains, locus YDL101C, strain DUN1, hits give low values
[4] = S. cerevisiae deletion strains, locus YDR150W, strain NUM1, hits give low values
[5] = S. cerevisiae deletion strains, locus YEL061C, strain CIN8, hits give low values
[6] = S. cerevisiae deletion strains, locus YGR078C, strain PAC10, hits give low values
[7] = S. cerevisiae deletion strains, locus YHR030C, strain SLT2, hits give low values
[8] = S. cerevisiae deletion strains, locus YHR087W, strain rtc3, hits give low values
[9] = S. cerevisiae deletion strains, locus YJR043C, strain POL32, hits give low values
[10] = S. cerevisiae deletion strains, locus YJR075W, strain HOC1, hits give low values
[11] = S. cerevisiae deletion strains, locus YKL190W, strain CNB1, hits give low values
[12] = S. cerevisiae deletion strains, locus YLR039C, strain RIC1, hits give low values
[13] = S. cerevisiae deletion strains, locus YLR058C, strain SHM2 (second series), hits give low values
[14] = S. cerevisiae deletion strains, locus YLR085C, strain ARP6, hits give low values
[15] = S. cerevisiae deletion strains, locus YLR262C, strain YPT6, hits give low values
[16] = S. cerevisiae deletion strains, locus YML094W, strain GIM5, hits give low values
[17] = S. cerevisiae deletion strains, locus YMR219W, strain ESC1, hits give low values
[18] = S. cerevisiae deletion strains, locus YMR263W, strain SAP30, hits give low values
[19] = S. cerevisiae deletion strains, locus YNL153C, strain GIM3, hits give low values
[20] = S. cerevisiae deletion strains, locus YNL298W, strain CLA4 (second series), hits give low values
[21] = S. cerevisiae deletion strains, locus YNL322C, strain KRE1, hits give low values
[22] = S. cerevisiae deletion strains, locus YNR030W, strain Alg12, hits give low values
[23] = S. cerevisiae deletion strains, locus YPL055C, strain LGE1, hits give low values
[24] = S. cerevisiae deletion strains, locus YPR135W, strain CTF4, hits give low values
[25] = S. cerevisiae strains, strain wild type, hits give low values

Measured: normalized growth

NC(N)=NC(N)=Nc1ccccc1C(F)(F)F
inactive: [1] 0.987 | [2] 0.982 | S. cerevisiae deletion strains, locus YCL061C, strain MRC1, hits give low values 1.01 | [3] 0.969 | [4] 0.895 | [5] 0.993 | [6] 0.979 | [7] 0.935 | [8] 0.966 | [9] 0.998 | [10] 1.01 | [11] 0.997 | [12] 0.989 | [13] 0.982 | [14] 1.01 | [15] 0.997 | [16] 0.923 | [17] 0.987 | [18] 1.06 | S. cerevisiae deletion strains, locus YNL128W, strain TEP1, hits give low values 0.984 | [19] 1.02 | [20] 0.938 | [21] 0.993 | [22] 0.983 | [23] 0.962 | [24] 0.922 | [25] 0.986

CCOC(=O)c1sc(S(C)=NC(=O)Nc2ccc(Cl)cc2)c2c1CCC=C2 (stereo unspecified)
inactive: S. cerevisiae deletion strains, locus YAR019C, strain CDC15, hits give low values 0.985 | S. cerevisiae deletion strains, locus YBL105C, strain PKC1, hits give low values 0.974 | S. cerevisiae deletion strains, locus YBR135W, strain CKS1, hits give low values 0.974 | S. cerevisiae deletion strains, locus YBR136W, strain MEC1, hits give low values 0.974 | S. cerevisiae deletion strains, locus YBR160W, strain CDC28, hits give low values 0.978 | S. cerevisiae deletion strains, locus YDL017W, strain CDC7, hits give low values 0.979 | S. cerevisiae deletion strains, locus YDL028C, strain MPS1, hits give low values 0.971 | [3] 0.97 | S. cerevisiae deletion strains, locus YDL108W, strain KIN28, hits give low values 0.972 | S. cerevisiae deletion strains, locus YDL132W, strain cdc53, hits give low values 0.965 | S. cerevisiae deletion strains, locus YDL214C, strain PRR2, hits give low values 0.922 | S. cerevisiae deletion strains, locus YDR052C, strain DBF4, hits give low values 0.981 | S. cerevisiae deletion strains, locus YDR054C, strain cdc34, hits give low values 0.974 | S. cerevisiae deletion strains, locus YDR226W, strain ADK1, hits give low values 0.963 | S. cerevisiae deletion strains, locus YDR477W, strain SNF1, hits give low values 0.937 | S. cerevisiae deletion strains, locus YER123W, strain YCK3, hits give low values 0.923 | S. cerevisiae deletion strains, locus YER133W, strain GLC7, hits give low values 0.945 | S. cerevisiae deletion strains, locus YFL009W, strain cdc4, hits give low values 0.973 | S. cerevisiae deletion strains, locus YFL029C, strain CAK1, hits give low values 0.977 | S. cerevisiae deletion strains, locus YFR003C, strain YPI1, hits give low values 0.976 | S. cerevisiae deletion strains, locus YFR019W, strain FAB1, hits give low values 0.94 | S. cerevisiae deletion strains, locus YFR028C, strain CDC14, hits give low values 0.975 | S. cerevisiae deletion strains, locus YGR040W, strain KSS1, hits give low values 0.922 | S. cerevisiae deletion strains, locus YGR052W, strain FMP48, hits give low values 0.954 | S. cerevisiae deletion strains, locus YGR092W, strain DBF2, hits give low values 0.947 | [7] 1.05 | S. cerevisiae deletion strains, locus YHR079C, strain IRE1, hits give low values 1.01 | S. cerevisiae deletion strains, locus YHR082C, strain KSP1, hits give low values 1.02 | S. cerevisiae deletion strains, locus YHR205W, strain SCH9, hits give low values 0.959 | S. cerevisiae deletion strains, locus YIL147C, strain SLN1, hits give low values 0.968 | S. cerevisiae deletion strains, locus YJL095W, strain BCK1, hits give low values 0.963 | S. cerevisiae deletion strains, locus YJL128C, strain PBS2, hits give low values 0.94 | S. cerevisiae deletion strains, locus YJL157C, strain FAR1, hits give low values 0.941 | S. cerevisiae deletion strains, locus YJR016C, strain ILV3, hits give low values 0.976 | S. cerevisiae deletion strains, locus YJR066W, strain TOR1 (second series), hits give low values 0.923 | S. cerevisiae deletion strains, locus YJR066W, strain TOR1, hits give low values 1.02 | S. cerevisiae deletion strains, locus YKL048C, strain ELM1, hits give low values 0.96 | S. cerevisiae deletion strains, locus YKL067W, strain YNK1, hits give low values 0.938 | S. cerevisiae deletion strains, locus YKL101W, strain HSL1, hits give low values 0.902 | S. cerevisiae deletion strains, locus YKL193C, strain SDS22, hits give low values 0.974 | S. cerevisiae deletion strains, locus YKL203C, strain TOR2, hits give low values 1.02 | S. cerevisiae deletion strains, locus YLR133W, strain CKI1, hits give low values 0.926 | S. cerevisiae deletion strains, locus YLR403W, strain SFP1, hits give low values 0.953 | S. cerevisiae deletion strains, locus YML070W, strain DAK1, hits give low values 0.916 | S. cerevisiae deletion strains, locus YMR001C, strain CDC5, hits give low values 0.978 | S. cerevisiae deletion strains, locus YMR205C, strain PFK2 (second series), hits give low values 0.951 | S. cerevisiae deletion strains, locus YMR277W, strain FCP1, hits give low values 0.974 | S. cerevisiae deletion strains, locus YNL006W, strain LST8, hits give low values 0.982 | S. cerevisiae deletion strains, locus YNL020C, strain ARK1, hits give low values 0.93 | S. cerevisiae deletion strains, locus YNL161W, strain CBK1, hits give low values 0.978 | S. cerevisiae deletion strains, locus YNL183C, strain NPR1, hits give low values 1 | S. cerevisiae deletion strains, locus YNL207W, strain RIO2, hits give low values 0.968 | S. cerevisiae deletion strains, locus YNL222W, strain SSU72, hits give low values 0.975 | S. cerevisiae deletion strains, locus YNL307C, strain MCK1 (second series), hits give low values 0.951 | S. cerevisiae deletion strains, locus YOL078W, strain AVO1, hits give low values 0.96 | S. cerevisiae deletion strains, locus YOL136C, strain PFK27, hits give low values 0.895 | S. cerevisiae deletion strains, locus YOR061W, strain CKA2, hits give low values 0.945 | S. cerevisiae deletion strains, locus YOR119C, strain RIO1, hits give low values 0.998 | S. cerevisiae deletion strains, locus YOR231W, strain MKK1, hits give low values 0.894 | S. cerevisiae deletion strains, locus YOR329C, strain SCD5, hits give low values 0.976 | S. cerevisiae deletion strains, locus YPL031C, strain PHO85, hits give low values 0.94 | S. cerevisiae deletion strains, locus YPL153C, strain RAD53, hits give low values 0.953 | S. cerevisiae deletion strains, locus YPL204W, strain HRR25, hits give low values 0.9 | S. cerevisiae deletion strains, locus YPL209C, strain IPL1, hits give low values 0.968 | S. cerevisiae deletion strains, locus YPL256C, strain CLN2, hits give low values 0.999 | S. cerevisiae deletion strains, locus YPR025C, strain CCL1, hits give low values 0.981 | S. cerevisiae deletion strains, locus YPR106W, strain ISR1, hits give low values 0.962 | S. cerevisiae deletion strains, locus YPR111W, strain DBF20, hits give low values 0.985 | S. cerevisiae deletion strains, strain NNK1, hits give low values 0.961 | S. cerevisiae deletion strains, strain TSCII, hits give low values 0.97
active: S. cerevisiae deletion strains, locus YLR113W, strain HOG1, hits give low values 0.859

CCOC(=O)c1sc2sc(C(=O)c3ccc(Cl)cc3)c(C)c2c1C
inactive: [1] 1 | [2] 1.03 | [3] 1 | S. cerevisiae deletion strains, locus YDL134C, strain PPH21, hits give low values 1.01 | [4] 0.91 | [5] 1.02 | [6] 1.01 | [7] 1.1 | [8] 1.01 | [9] 0.991 | [10] 1.03 | [11] 1.02 | [12] 1.06 | [13] 1.01 | [14] 1.06 | [15] 1.06 | [16] 1.01 | [17] 1 | [18] 0.937 | S. cerevisiae deletion strains, locus YMR307W, strain GAS1, hits give low values 1.07 | [19] 1 | [20] 1.05 | [21] 1.01 | [22] 1.03 | [23] 0.904 | S. cerevisiae deletion strains, locus YPL241C, strain CIN2, hits give low values 1.01 | [24] 1.09 | [25] 1.02
